OTUD3 inh – human OTUD3 deubiquitinase inhibition | purified OTUD3, Ub-rhodamine fluorescence, 2 h | Q5T2D3 | actives 0.7% (n = 47,000) | inhibition, % at 25 µM
USP30 inh – human USP30 deubiquitinase inhibition | purified USP30, Ub-rhodamine cleavage fluorescence | inhibition, % at 25 µM | actives 5.3% (n = 47,000)
Target sequence (Q70CQ3 whole entry, looked up): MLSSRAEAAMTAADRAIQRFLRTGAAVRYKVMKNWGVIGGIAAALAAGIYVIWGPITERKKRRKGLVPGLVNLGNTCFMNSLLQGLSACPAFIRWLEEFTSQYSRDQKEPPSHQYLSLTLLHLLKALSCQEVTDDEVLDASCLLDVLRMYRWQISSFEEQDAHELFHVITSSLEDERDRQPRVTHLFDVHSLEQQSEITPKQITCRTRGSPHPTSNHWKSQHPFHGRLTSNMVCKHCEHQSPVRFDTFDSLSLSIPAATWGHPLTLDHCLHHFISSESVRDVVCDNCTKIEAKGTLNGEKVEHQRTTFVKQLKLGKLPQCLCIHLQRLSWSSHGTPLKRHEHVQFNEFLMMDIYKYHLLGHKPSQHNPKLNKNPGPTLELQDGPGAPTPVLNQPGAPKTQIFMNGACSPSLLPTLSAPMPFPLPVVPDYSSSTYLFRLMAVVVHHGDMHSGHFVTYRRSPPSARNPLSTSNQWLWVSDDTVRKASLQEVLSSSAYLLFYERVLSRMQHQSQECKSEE
USP8 inh – human USP8 deubiquitinase inhibition. actives 4.2% (n = 47,000). inhibition, % at 20 µM. AID 1645853. purified USP8, Ub-rhodamine cleavage fluorescence, 30 min. P40818
USP17 inh – blocks human USP17 ubiquitin-rhodamine cleavage | inhibition, % at 50 µM | A8MUK1 | actives 6.5% (n = 47,000) | purified USP17, Ub-rhodamine cleavage fluorescence, 3 h
USP10 inh – inhibitors of human USP10 deubiquitinase; purified USP10, Ub-rhodamine fluorescence, 60 min; inhibition, % at 20 µM; actives 1.1% (n = 47,000)
USP28 block – blocks human USP28 ubiquitin-rhodamine cleavage. actives 3% (n = 47,000). Q96RU2. inhibition, % at 25 µM. purified USP28, Ub-rhodamine cleavage fluorescence, 30 min
Numbers stand for hits. Sampled rows, rich in hits. Any-hit rate of the full collection: about 13%. Cut-off read from the data, not from the text of the source: active = inhibition above about 30%; inactive = the rest.

For CC(=O)Nc1ccc(S(=O)(=O)Nc2cc(-c3ccccc3)nn2C)cc1 the results were OTUD3 inh inactive, USP30 inh inactive, USP8 inh inactive, USP17 inh inactive, USP10 inh inactive and USP28 block inactive.
For CCCNC(=O)c1nnn(-c2ccc3noc(-c4ccc(Cl)cc4)c3c2)c1C the results were OTUD3 inh inactive, USP30 inh inactive, USP8 inh inactive, USP17 inh inactive, USP10 inh inactive and USP28 block inactive.
`Cc1cc(OCC(=O)Nc2ccccc2C)nc(N2CCCCCC2)n1` gave OTUD3 inh inactive, USP30 inh 36, USP8 inh inactive, USP17 inh inactive, USP10 inh inactive and USP28 block inactive.
Screening CCOC(=O)C1CCN(C(=O)c2[nH]c3ccccc3c2Sc2ccc(Cl)cc2)CC1 returned OTUD3 inh inactive, USP30 inh inactive, USP8 inh inactive, USP17 inh inactive, USP10 inh inactive and USP28 block inactive.
For Cc1ccc(C(C(=O)NCc2ccc3c(c2)OCO3)N(C(=O)c2ccc3c(c2)OCCO3)c2cc(C)cc(C)c2)cc1 (centres undefined) the results were OTUD3 inh inactive, USP30 inh inactive, USP8 inh inactive, USP17 inh inactive, USP10 inh inactive and USP28 block inactive.
For CC1CCN(C(=O)c2cnc3ccccc3c2S(=O)(=O)c2ccc(Cl)cc2)CC1 the results were OTUD3 inh inactive, USP30 inh 38, USP8 inh inactive, USP17 inh inactive, USP10 inh inactive and USP28 block inactive.
`Cc1cccc(C(=O)OCC(=O)Nc2ccc3[nH]c(=O)[nH]c3c2)c1C` gave OTUD3 inh inactive, USP30 inh 51.9, USP8 inh inactive, USP17 inh 40.2, USP10 inh inactive and USP28 block 39.8.
For O=C1Nc2ccc(S(=O)(=O)NCCCCCCNS(=O)(=O)c3ccc4c5c(cccc35)C(=O)N4)c3cccc1c23 the results were OTUD3 inh inactive, USP30 inh inactive, USP8 inh inactive, USP17 inh inactive, USP10 inh inactive and USP28 block 37.9.
For CCOc1ccc(NC(=O)CSc2cc(=O)n(C)c3cc(Cl)ccc23)cc1 the results were OTUD3 inh inactive, USP30 inh inactive, USP8 inh inactive, USP17 inh 47, USP10 inh inactive and USP28 block inactive.
`Cc1sc(NC(=O)C2CCCCC2)nc1-c1ccccc1` gave OTUD3 inh inactive, USP30 inh inactive, USP8 inh inactive, USP17 inh inactive, USP10 inh inactive and USP28 block inactive.
Screening O=C(COc1ccc(-c2ccccc2)cc1)N1CCN(C(=O)c2ccco2)CC1 returned OTUD3 inh inactive, USP30 inh 31, USP8 inh inactive, USP17 inh inactive, USP10 inh inactive and USP28 block inactive.
For O=C(C1CCCC1)N1CCN(c2ccc(-n3cccn3)nn2)CC1 the results were OTUD3 inh inactive, USP30 inh inactive, USP8 inh inactive, USP17 inh inactive, USP10 inh inactive and USP28 block inactive.
Screening CC(C)(C)c1ccc(N(CC(N)=O)S(C)(=O)=O)cc1 returned OTUD3 inh inactive, USP30 inh 34, USP8 inh inactive, USP17 inh inactive, USP10 inh inactive and USP28 block inactive.
For O=C1CC(c2nc3ccccc3n2Cc2ccccc2)CN1Cc1ccccc1 (centres undefined) the results were OTUD3 inh inactive, USP30 inh inactive, USP8 inh inactive, USP17 inh inactive, USP10 inh inactive and USP28 block inactive.
`O=c1c(-c2ccc(O)c(O)c2)coc2cc(O)ccc12` gave OTUD3 inh inactive, USP30 inh inactive, USP8 inh inactive, USP17 inh inactive, USP10 inh inactive and USP28 block inactive.
`Cc1noc(C)c1CSc1ncccc1C(=O)Nc1ccnn1Cc1ccco1` gave OTUD3 inh inactive, USP30 inh inactive, USP8 inh inactive, USP17 inh inactive, USP10 inh inactive and USP28 block inactive.
`Cc1ccc(Nc2ncc(C(=O)NCC3COc4ccccc4O3)c3ccccc23)cc1Cl` (centres undefined) gave OTUD3 inh inactive, USP30 inh inactive, USP8 inh inactive, USP17 inh inactive, USP10 inh inactive and USP28 block inactive.
Cc1cc(C(=O)O)ccc1NS(=O)(=O)c1ccc2c(c1)CCC2 was read as OTUD3 inh inactive, USP30 inh inactive, USP8 inh inactive, USP17 inh inactive, USP10 inh inactive and USP28 block inactive.
`CCOC(=O)c1c(C)oc2nc(CSc3ccccc3)[nH]c(=O)c12` gave OTUD3 inh inactive, USP30 inh inactive, USP8 inh inactive, USP17 inh inactive, USP10 inh inactive and USP28 block 61.5.
For C(=C\c1ccccc1)/CSc1nc2nccc(-c3ccccc3)n2n1 the results were OTUD3 inh inactive, USP30 inh inactive, USP8 inh inactive, USP17 inh inactive, USP10 inh inactive and USP28 block inactive.
Screening CNc1nccnc1C1CN(Cc2cc3cc(OC)ccc3[nH]2)CCO1 (centres undefined) returned OTUD3 inh inactive, USP30 inh inactive, USP8 inh inactive, USP17 inh inactive, USP10 inh inactive and USP28 block inactive.
For CCOc1ccc(NC(=O)CSc2ccc(-c3ccncc3)nn2)cc1 the results were OTUD3 inh inactive, USP30 inh inactive, USP8 inh inactive, USP17 inh inactive, USP10 inh inactive and USP28 block inactive.
`CC1CN(C(=O)c2cccn(Cc3c(Cl)cccc3Cl)c2=O)CC(C)O1` (centres undefined) gave OTUD3 inh inactive, USP30 inh inactive, USP8 inh inactive, USP17 inh inactive, USP10 inh inactive and USP28 block inactive.
`CCn1cc2c(n1)c(=O)n(Cc1ccccc1)c(=O)n2CC(=O)Nc1ccc(OC)cc1` gave OTUD3 inh inactive, USP30 inh 39.0, USP8 inh 68.3, USP17 inh 80.4, USP10 inh 47.0 and USP28 block inactive.
COC(=O)c1ccc2c(=O)n(CCCCCC(=O)NCc3cccc(Cl)c3)c(=O)[nH]c2c1 was read as OTUD3 inh inactive, USP30 inh 61.8, USP8 inh 65.0, USP17 inh 31.0, USP10 inh 38.6 and USP28 block inactive.
`O=C(Nc1ccc(N2CCN(c3ccccc3)C2=O)nc1)C1CCOC1` (centres undefined) gave OTUD3 inh inactive, USP30 inh 35, USP8 inh inactive, USP17 inh inactive, USP10 inh inactive and USP28 block inactive.
`CC(=O)Nc1ccc(S(=O)(=O)Nc2ccc(Nc3ccc(-n4cccn4)nn3)cc2)cc1` gave OTUD3 inh inactive, USP30 inh 50, USP8 inh inactive, USP17 inh 36, USP10 inh inactive and USP28 block inactive.
For Cc1ccc(-n2c(-c3cccs3)cn3c4c(=O)n(C)c(=O)n(C)c4nc23)cc1 the results were OTUD3 inh inactive, USP30 inh inactive, USP8 inh inactive, USP17 inh 36, USP10 inh inactive and USP28 block inactive.
For c1cncc(-c2noc(C3CC34CCN(Cc3nc(C5CC5)no3)CC4)n2)c1 (centres undefined) the results were OTUD3 inh inactive, USP30 inh inactive, USP8 inh inactive, USP17 inh inactive, USP10 inh inactive and USP28 block inactive.
